The source of these data is PMC8384837, “Expanding the binding specificity for RNA recognition by a PUF domain”.

What all share (experiment): yeast three-hybrid, YBZ-1, SC-Leu-His + 0.5 mM 3-AT, 4 days
Common to all, as to conditions: tags: N-Gal4 AD-HA kept; label: inside an RPR1-promoter hybrid RNA with tandem MS2 sites; ssRNA

In one assay the target is PUM1 PUF domain R3-DWV (Homo sapiens, UniProt Q14671 828-1176, C935D;R936W;Q939V). The method, boiled down:
(§1)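 Matching RNA elements and Pumilio-1 PUF domain libraries, randomized at the three base-contacting residues of every repeat, were co-expressed from a centromeric plasmid in strain YBZ-1 (LexA–MS2 coat fusion, HIS3 reporter). The repeat regions were PCR-amplified and Illumina-sequenced from cells grown four days on SC-Leu (input) or SC-Leu-His + 0.5 mM 3-AT (selection). The interaction score is the log change in variant frequency from input to selection. It is computed in log2, with a pseudocount of 1 for absent variants.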

The next assay concerns the target PUM1 PUF domain R3-GCK (Homo sapiens, UniProt Q14671 828-1176, C935G;R936C;Q939K). The gist of the method: as §1
The target of a further assay is PUM1 PUF domain R5-SQA (Homo sapiens, UniProt Q14671 828-1176, C1007S;R1008Q;Q1011A). The gist of the method:
as §1

Another assay deals with PUM1 PUF domain R5-KDK (Homo sapiens, UniProt Q14671 828-1176, C1007K;R1008D;Q1011K). The method, boiled down: as §1
The next assay addresses PUM1 PUF domain R3-YYR (Homo sapiens, UniProt Q14671 828-1176, C935Y;R936Y;Q939R). The method, boiled down:
as §1

The target of the next assay is PUM1 PUF domain R1-KFL (Homo sapiens, UniProt Q14671 828-1176, S863K;R864F;Q867L). The gist of the method: as §1
In another assay the target is PUM1 PUF domain R1-NFS (Homo sapiens, UniProt Q14671 828-1176, S863N;R864F;Q867S). The gist of the method:
as §1

The target of a further assay is PUM1 PUF domain R8-PFR (Homo sapiens, UniProt Q14671 828-1176, N1122P;Y1123F;Q1126R). The method, boiled down: as §1
In the next assay the target is PUM1 PUF domain R8-MYF (Homo sapiens, UniProt Q14671 828-1176, N1122M;Q1126F). The method, boiled down: as §1
Sequence of PUM1 PUF domain R8-MYF (Q14671 828-1176 N1122M/Q1126F): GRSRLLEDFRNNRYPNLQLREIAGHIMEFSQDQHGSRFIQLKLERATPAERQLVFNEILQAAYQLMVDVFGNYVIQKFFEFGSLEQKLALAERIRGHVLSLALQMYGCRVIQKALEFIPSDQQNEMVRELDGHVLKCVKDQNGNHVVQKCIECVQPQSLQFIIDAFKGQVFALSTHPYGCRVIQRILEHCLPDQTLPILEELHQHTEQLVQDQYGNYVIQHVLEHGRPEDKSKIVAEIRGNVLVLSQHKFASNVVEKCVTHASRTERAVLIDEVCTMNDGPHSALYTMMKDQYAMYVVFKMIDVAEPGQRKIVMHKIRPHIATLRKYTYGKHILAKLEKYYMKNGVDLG
The target of a further assay is PUM1 PUF domain R5-SQK (Homo sapiens, UniProt Q14671 828-1176, C1007S;R1008Q;Q1011K). The gist of the method:
as §1

A further assay has as its target PUM1 PUF domain R7-GCR (Homo sapiens, UniProt Q14671 828-1176, S1079G;N1080C;E1083R). The gist of the method:
as §1

Sequence of PUM1 PUF domain R3-GCK (Q14671 828-1176 C935G/R936C/Q939K): as the sequence (Q14671 828-1176 N1122M/Q1126F) above, with C108G, R109C, Q112K, M295N, F299Q counted along it
Sequence of PUM1 PUF domain R5-SQA (Q14671 828-1176 C1007S/R1008Q/Q1011A): as the sequence (Q14671 828-1176 N1122M/Q1126F) above, with C180S, R181Q, Q184A, M295N, F299Q counted along it
Sequence of PUM1 PUF domain R1-NFS (Q14671 828-1176 S863N/R864F/Q867S): as the sequence (Q14671 828-1176 N1122M/Q1126F) above, with S36N, R37F, Q40S, M295N, F299Q counted along it
Sequence of PUM1 PUF domain R3-YYR (Q14671 828-1176 C935Y/R936Y/Q939R): as the sequence (Q14671 828-1176 N1122M/Q1126F) above, with C108Y, R109Y, Q112R, M295N, F299Q counted along it
Sequence of PUM1 PUF domain R3-DWV (Q14671 828-1176 C935D/R936W/Q939V): as the sequence (Q14671 828-1176 N1122M/Q1126F) above, with C108D, R109W, Q112V, M295N, F299Q counted along it

For the sequence “GGCUAGAACUAGUGGAUCCCCCGGCGCCCGGCGGCUCGAGCCCGGGUAAGUGUAAGUAGUCUGCAUGCCGCCGGGCGCCAUGCCUGCAGGUCGACUCUAGAAAACAUG”, the binding signal in the assay with PUM1 PUF domain R3-DWV was 3.22 log2 enrichment (interaction score); with PUM1 PUF domain R3-GCK, 2.22 log2 enrichment (interaction score).

For “GGCUAGAACUAGUGGAUCCCCCGGCGCCCGGCGGCUCGAGCCCGGGUAAGUGUGAAUAGUCUGCAUGCCGCCGGGCGCCAUGCCUGCAGGUCGACUCUAGAAAACAUG”, in the assay with PUM1 PUF domain R5-SQA, the binding signal was 3.09 log2 enrichment (interaction score). Consider “GGCUAGAACUAGUGGAUCCCCCGGCGCCCGGCGGCUCGAGCCCGGGUAAGUGUCAAUAGUCUGCAUGCCGCCGGGCGCCAUGCCUGCAGGUCGACUCUAGAAAACAUG”, for which the binding signal with PUM1 PUF domain R5-KDK is 2.95 log2 enrichment (interaction score). Turning to “GGCUAGAACUAGUGGAUCCCCCGGCGCCCGGCGGCUCGAGCCCGGGUAAGUGUAACUAGUCUGCAUGCCGCCGGGCGCCAUGCCUGCAGGUCGACUCUAGAAAACAUG”, the binding signal with PUM1 PUF domain R3-YYR was 2.31 log2 enrichment (interaction score). As to “GGCUAGAACUAGUGGAUCCCCCGGCGCCCGGCGGCUCGAGCCCGGGUAAGUGUAAAUUGUCUGCAUGCCGCCGGGCGCCAUGCCUGCAGGUCGACUCUAGAAAACAUG”, the binding signal in the assay with PUM1 PUF domain R1-KFL is 2.99 log2 enrichment (interaction score); with PUM1 PUF domain R1-NFS, 7.9 log2 enrichment (interaction score). Take “GGCUAGAACUAGUGGAUCCCCCGGCGCCCGGCGGCUCGAGCCCGGGUAAGCGUAAAUAGUCUGCAUGCCGCCGGGCGCCAUGCCUGCAGGUCGACUCUAGAAAACAUG”: the values for the binding signal with PUM1 PUF domain R8-PFR and in the assay with PUM1 PUF domain R8-MYF were 5.6 log2 enrichment (interaction score) and 2.53 log2 enrichment (interaction score), respectively. Regarding “GGCUAGAACUAGUGGAUCCCCCGGCGCCCGGCGGCUCGAGCCCGGGUAAGUGUUAAUAGUCUGCAUGCCGCCGGGCGCCAUGCCUGCAGGUCGACUCUAGAAAACAUG”, in the assay with PUM1 PUF domain R5-SQK, the binding signal is 2.21 log2 enrichment (interaction score). Regarding “GGCUAGAACUAGUGGAUCCCCCGGCGCCCGGCGGCUCGAGCCCGGGUAAGUCUAAAUAGUCUGCAUGCCGCCGGGCGCCAUGCCUGCAGGUCGACUCUAGAAAACAUG”, the binding signal in the assay with PUM1 PUF domain R7-GCR was 5.49 log2 enrichment (interaction score).
